High-throughput results deposited in PubChem by Johns Hopkins Ion Channel Center.
KCNQ2 enhance – potentiators of rat KCNQ2 potassium channel. CHO-K1 KCNQ2, FluxOR thallium flux fluorescence; stronger effect = higher value. B-score at 10 µM. 310,000 tested, 0.54% active;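 active means fluorescence ratio B-score at least 3 SD of library B-scores, with initial fluorescence B-score within 3 of them, cut at about 5.3 in these data; same plate scores as AID 2156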;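 further: B-score of peak minus minimum over baseline fluorescence ratio after K+ and Tl+ stimulus; positive B-score means potentiation of KCNQ2 with more thallium influx and brighter signal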
KCNQ2 inh – inhibitors of rat KCNQ2 potassium channel; AID 2156; CHO-K1 KCNQ2, FluxOR thallium flux, 20 min; stronger effect = lower value; 310,000 tested, 1.1% active; O88943; B-score at 10 µM;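 active means fluorescence ratio B-score at most minus 3 library SDs, with starting brightness B-score within 2 library SDs, cut at about -5.5 in these data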
Of the large screens only hits and unclear results are named; the others gave an inactive call. The list is not random: actives were taken first. Their share in the collection is about 1.6%.

CCOC(=O)C(C)(C)N(Cc1ccccc1C)S(=O)(=O)c1ccc(Cl)c([N+](=O)[O-])c1	KCNQ2 inh -7.2
CCN(CC)CCNCc1cc(Cl)c(OCC(=O)Nc2ccccc2)c(OC)c1	none
O=Cc1[nH]c2ccccc2c1N(C(=O)CCl)c1ccc([N+](=O)[O-])cc1	KCNQ2 inh -12
COc1ccc(NC(=O)CNC(=O)c2nn(-c3ccc(OC)c(OC)c3)c(=O)c3ccccc23)c(OC)c1	none
CC(C)Cn1c(-c2cc(Br)ccc2F)nc2c1c(=O)[nH]c(=O)n2CC(C)C	KCNQ2 inh -6.5
Cc1ccc(C)c(OCc2cc(C(=O)N3CC[C@@H]4CCCC[C@H]4C3)no2)c1	KCNQ2 inh -6.5
CC(OC(=O)C(NC(=O)c1ccco1)C(C)C)C(=O)Nc1ncc(Cl)cc1Cl (configuration not stated)	none
C/C(=N\NC(=S)NCCc1ccccc1)c1ccc(O)cc1O	none
CCC(C)C(=O)Nc1cccc(SC)c1 (configuration not stated)	none
O=C(C1CCCN(Cc2ccccc2[N+](=O)[O-])C1)N1CCCC1 (configuration not stated)	none (no result: KCNQ2 enhance)
CCOC(=O)c1snc(C(=O)NC2CCCCC2)c1N	none
COc1ccc(OC)c(C(=O)NC(CC(N)=O)c2ccc(NCC3CC3)c([N+](=O)[O-])c2)c1 (configuration not stated)	none (no result: KCNQ2 enhance)
COc1ccccc1C1CCN(C(=O)c2ccc(C(C)(C)C)cc2)CC1	KCNQ2 inh -6.5
COc1ccc(CCN(Cc2nc3ccccc3c(=O)[nH]2)C(=O)c2ccco2)cc1	none
CCc1nnc(NC(=O)CCC(=O)NCC2CCCO2)s1 (configuration not stated)	none
O=C(CSc1nc2cc(Cl)ccc2s1)N1CCCc2ccccc21	KCNQ2 inh -5.9
O=C(NN1CC(=O)N(c2cc(Cl)cc(Cl)c2)CC1=O)c1sccc1Cl	none
Fc1cccc2sc(Nc3nc4cc5c(cc4s3)OCO5)nc12	KCNQ2 enhance 6.9
O=C(Nc1cccc(F)c1)c1ccc(Cn2cc([N+](=O)[O-])cn2)o1	KCNQ2 enhance 5.5
O=C(COC(=O)c1cc(-c2ccco2)nc2ccccc12)NCc1ccc2c(c1)OCO2	none (no result: KCNQ2 enhance)
COc1cccc(NC(=O)N(C2CCCCC2)C(C)c2cccs2)c1 (configuration not stated)	KCNQ2 inh -5.7
O=C(CSc1cn(CCNC(=O)c2ccccc2F)c2ccccc12)NCC1CCCO1 (configuration not stated)	none
Cc1cccc2c1OCC/C2=N\NC(=O)COc1ccccc1	KCNQ2 inh -7.3
CCc1nnc(/N=C/c2c(O)n(-c3ccc(Cl)cn3)c(=O)c3ccccc23)s1	none (no result: KCNQ2 enhance)
COC(=O)c1cccc(COC(=O)c2ccc(N(C)C)cc2)c1	KCNQ2 inh -6.5
CC(C)(C)OC(=O)NCCCCCc1nnc(SCc2cccc(F)c2)o1	none (no result: KCNQ2 enhance)
N#Cc1sc(C(N)=O)c(-c2ccccc2)c1-c1ccccc1	none (no result: KCNQ2 enhance)
CCn1c(=O)n(CC)c2cc(N3CCCC3)c(NC(=O)c3cccc(C)c3)cc21	none (no result: KCNQ2 enhance)
Cc1cc(NS(=O)(=O)c2ccc(-c3ccccc3)cc2)no1	none
COc1cccc(CNCc2ccc(OC)c3ccccc23)c1OC	none
Cc1cc(C)c(S(=O)(=O)NCc2ccc3c(c2)OCO3)c(C)c1	none (no result: KCNQ2 enhance)
CC(=O)Oc1cc2c(C(=O)NCCCN3CCOCC3)c(C)oc2c2ccccc12	none (no result: KCNQ2 enhance)
CCOc1cc(N(CC)CC)ccc1/C=C(/C#N)c1nc2ccccc2[nH]1	KCNQ2 inh -8.4
CNc1ncnc2sc(-c3ccccc3)cc12	none
CCc1cc(C(=O)OC)c(NC(=O)CC2NCCNC2=O)s1 (configuration not stated)	none
CC(C)CCn1nnnc1CN1CCN(C(c2ccccc2)c2ccccc2)CC1	KCNQ2 inh -5.73
CC#C[C@]1(O)CC[C@H]2[C@@H]3CCC4=CC(=O)CCC4=C3[C@@H](c3ccc(N(C)C)cc3)C[C@@]21C	KCNQ2 inh -5.9
Cc1cccc(NC(=O)Nc2ccncc2)c1	none
COc1ccc(S(=O)(=O)N2CCCCCC2)cc1C(=O)N(C)Cc1cccs1	none
Cc1ccc(C2Nc3ccccc3C(=O)N2CCCN2CCOCC2)cc1 (configuration not stated)	none
CCn1c(CC(=O)Nc2ccc(C)c(Cl)c2)nnc1SCCOc1ccc(OC)cc1	none (no result: KCNQ2 enhance)
CNC(=S)N(CCc1ccc(S(N)(=O)=O)cc1)C1CC(=O)N(c2ccccc2F)C1=O (configuration not stated)	none (no result: KCNQ2 enhance)
COc1ccc(Nc2nc(N)nc(CSc3n[nH]c(-c4ccccc4)n3)n2)cc1	none
Cc1sc(NC(=O)C2CSC3(C)CCC(=O)N23)nc1-c1ccccc1 (configuration not stated)	KCNQ2 inh -6.86
COc1ccc(CN(C(=O)CSc2nnc(-c3c[nH]c4ccccc34)o2)c2ccc(F)cc2)cc1OC	KCNQ2 inh -6.97
CC(C)CCNC(=O)C1CCN(C(=O)N(C)C)CC1	none
Fc1ccc(-c2cc(C(F)(F)F)n3ncnc3n2)cc1	none
COC(=O)c1ccc(NC(=O)C2C3C=CC(C3)C2C(=O)O)cc1 (configuration not stated)	none (no result: KCNQ2 enhance)
Clc1ccc(CSc2nnc(CNc3cccc(Cl)c3)o2)cc1	KCNQ2 inh -5.7
Cc1cc(C)c(OCCNCc2ccccc2)c(C)c1	none (no result: KCNQ2 enhance)
CC1=NN(C(=O)c2ccccc2Cl)C(O)(c2cccnc2)C1 (configuration not stated)	none
Cc1ccc(C(=O)N(CCc2ccccc2)Cc2ccccc2)cc1S(=O)(=O)N1CCCCC1	KCNQ2 inh -8.1
COc1ccc(-c2cc(C(F)(F)F)nc(N3CCN(c4ccc(F)cc4)CC3)n2)cc1OC	none
CCOC(=O)/C(C#N)=C/NC(=O)NC(C)(C)C	none
Cc1ccccc1NC(=O)c1c([N+](=O)[O-])cnn1C	none (no result: KCNQ2 enhance)
CC(C)(C)c1ccc(NC(=O)CNC2CCCc3ccccc32)cc1 (configuration not stated)	KCNQ2 inh -6.9
COc1ccc(C(=O)N(CCc2ccccc2)Cc2ccccc2)c(OC)n1	KCNQ2 inh -7.72
CSc1nc2ccc(NC(=O)c3cc4ccccc4o3)cc2s1	none
COc1ccc(/C=C2\Sc3ccc(C(=O)N4CCc5ccccc5C4)cc3N(C)C2=O)cc1	none (no result: KCNQ2 enhance)
C=CCn1c(CSc2nc3ccccc3s2)nnc1SCC(=O)NCc1cccnc1	none
CSCCC(NC(=O)c1ccccc1Br)C(=O)NCC1CCCCC1 (configuration not stated)	none (no result: KCNQ2 enhance)
CN(C)CCCN(C(=O)/C=C/c1cccs1)c1nc2c(F)cccc2s1	none (no result: KCNQ2 enhance)
CCCCCCCCC(=O)N/N=C/c1ccccn1	none
Cc1ccc(C(=O)NC(C)C2CC3CCC2C3)c(C)c1 (configuration not stated)	KCNQ2 inh -7.7
Oc1c(Br)cc(Br)cc1/C=N/NC(=S)N[C@H]1CC2C=CC1C2 (some centres not stated)	none
COC(=O)c1ccc(S(=O)(=O)N2CCCN(Cc3cccc(Br)c3F)CC2)n1C	none
O=C(Nc1ccccc1C(=O)NC(Cc1ccccc1)C(=O)O)c1ccccc1 (configuration not stated)	none (no result: KCNQ2 enhance)
COc1cccc(CNCC(O)(c2ccc(Cl)cc2)c2ccc(Cl)cc2)c1	none (no result: KCNQ2 enhance)
CSc1cccc(NS(=O)(=O)c2ccc(-c3coc(C)n3)cc2)c1	none
Cc1ccccc1NC(=O)c1cc(C(=O)c2cc(Cl)ccc2O)cn(-c2ccccc2C)c1=O	KCNQ2 inh -5.6
O=C(OCc1ccccc1)c1cccc(-c2nnc(-c3ccccc3)o2)c1	KCNQ2 inh -6.33
O=C(c1ccc2ccccc2c1)N1CCN(c2ccccc2)CC1	KCNQ2 inh -5.6
